Assay outcomes as filed in PubChem.
A3G deaminase – blocks human APOBEC3G single-stranded DNA deamination; Q9HC16; recombinant A3G, ssDNA deamination FAM/TAMRA fluorescence; inhibition, % at 20 µM; 330,000 compounds, 0.28% hits; AID 493012;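 active means inhibition of at least 40% at 20 µM, with no more than 30% in the related APOBEC3A deaminase screen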;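 further: plate controls were DMSO wells with A3G for no effect and wells lacking A3G enzyme for full effect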
eIF4H FP inh – inhibitors of RNA binding by human eIF4H; eIF4H fluorescence polarization binding assay; inhibition, % at 35 µM; 290,000 compounds, 0.94% hits;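 further: calls also rest on retests at 20 µM and on dose response follow-up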
MLLE-PAM2 inh – inhibitors of microRNA-mediated deadenylation, human PABP1 MLLE binding; GST-MLLE / FITC-PAM2 fluorescence polarization; inhibition, % at 20 µM; 360,000 compounds, 0.36% hits; in the data active means inhibition above about 35%, passing the limit was not always enough;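 further: plate controls were DMSO wells with GST-MLLE for no effect and wells lacking GST-MLLE protein for full effect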
PABP polyA inh – PABP-poly(A) binding inhibition; P11940; PABP-poly(A) RNA binding, fluorescence polarization; calls only at 35 µM; 290,000 compounds, 1% hits; AID 2014;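 further: calls also rest on retests at 20 µM and on dose response follow-up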
APOBEC3A inh – human APOBEC3A DNA deaminase inhibition; inhibition, % at 20 µM; P31941; 330,000 compounds, 0.41% hits; recombinant A3A, FAM/TAMRA ssDNA deamination fluorescence; AID 493011;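 active means at least 40% inhibition at 20 µM here, with at most 30% in a related deaminase screen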;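 further: plate controls were A3A with DMSO for no effect and wells lacking A3A enzyme for full effect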
Target sequence (P31941 whole entry, looked up): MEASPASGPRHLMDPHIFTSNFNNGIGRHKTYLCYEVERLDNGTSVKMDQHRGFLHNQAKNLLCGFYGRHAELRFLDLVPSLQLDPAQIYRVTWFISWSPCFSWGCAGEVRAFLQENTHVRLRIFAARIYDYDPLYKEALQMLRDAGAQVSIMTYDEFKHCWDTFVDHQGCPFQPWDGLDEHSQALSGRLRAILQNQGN
PHOSPHO1 inh – PHOSPHO1 (human) inhibition; recombinant PHOSPHO1, absorbance phosphatase assay; inhibition, % at 13.3 µM; AID 1565; 290,000 compounds, 1.1% hits; in the data active means inhibition above about 60%
Active calls of the source: *; i = inactive; ? = inconclusive; nt = not tested or not shown; + = active, no number. The list is not random: actives were taken first. Their share in the collection is about 2.6%. Unless noted, how the calls were made is not given here.

SMILES	A3G deaminase	eIF4H FP inh	MLLE-PAM2 inh	PABP polyA inh	APOBEC3A inh	PHOSPHO1 inh
C/C=C(\C)C(=O)NCCN1C2=NC[C@H](C(C)C)N2C[C@@H]1Cc1ccc(OC)cc1	-4	48	11	+	-3	-3
COc1cc(C(=O)Nc2nc(C)c(Cc3ccc4c(c3)OCO4)s2)cc(OC)c1OC	21	-1	33	i	-3	74*
O=C(Cc1ccc(Cl)cc1)OCc1nnc(-c2ccccc2)o1	-2	-1	-11	i	3	60*
COCCn1c(SCc2cc(=O)n3ccsc3n2)nnc1-c1ccncc1	-1	-1	-6	i	-5	9
COc1ccc(SC[C@H](C)CN2CC[C@H](C(C)(C)C)CCC2=O)cc1	-12	nt	40*	nt	-3	nt
CCOc1ccc(C(=O)OCC(=O)NC2CCCC2)cc1OCC	-1	-5	4	i	0	-10
COc1ccc(CCCC(=O)N/N=C/c2ccccc2OC)cc1	6	+	5	+	2	-25
CC(=O)C1=CCC(c2ccc(F)cc2)N(S(=O)(=O)c2ccc(C)cc2)C1 (stereo unspecified)	nt	nt	-6	nt	nt	nt
NC(=O)NC(=O)CC1S/C(=N/N=C2\CSC(=O)N2)NC1=O (stereo unspecified)	-4	12	43*	i	-1	-4
CC(C)n1c(=S)[nH]c2scc(-c3cccs3)c2c1=O	16	50	3	?	21	-112
Cc1cc(C)cc(N(CC(=O)NC2CCCC2)C(=O)CCC(=O)Nc2cc(C)ccn2)c1	-8	-1	7	i	-4	28
Cc1cc2c(n1-c1ccc(C(=O)O)cc1)CCCCC2	82	91*	nt	+	92	-8
Cc1cc(C)cc(N(CC(=O)NC2CCCC2)C(=O)CNC(=O)c2cccs2)c1	-8	3	-8	i	-2	32
Cc1ccc(-c2nc(NC(=O)CSc3cc(C)c4ccccc4n3)ns2)cc1	-4	-6	-128	i	2	60*
CCN(CC(=O)Nc1ccc(OC)cc1)C(=O)CSCc1c(C)noc1C	-3	nt	158*	nt	-1	nt
CC(=O)Nc1ccc(NC(=O)CSc2nnc3ccc(-c4cccnc4)nn23)cc1	-1	nt	0	nt	3	nt
CN(C)c1nc(-c2cn(CCC#N)c3ccccc23)cs1	-16	18	49*	i	-4	43
Cc1cc(C)cc(-n2c(SCC(=O)Nc3cccc(S(=O)(=O)NC4=NCCCCC4)c3)nc3ccccc3c2=O)c1	-2	+	-12	+	1	1
Cc1c(C(=O)O)cccc1-c1ccc(/C=N/n2cnnc2)o1	11	53*	-22	+	34	31
O=C1C(Cl)=C(N2CCC(C(=O)O)CC2)C(=O)c2ccccc21	18	13	55*	i	7	33
CCSc1nnc2n1C(C)(C)Cc1ccccc1-2	-1	5	5	i	-3	35
COCC1CCN(C(=O)c2cc(COc3cccc4cnccc34)on2)CC1	-2	-8	-3	i	-4	31
N#CC1=C2SCN(Cc3ccco3)CN2C(=O)CC1c1ccccc1F (stereo unspecified)	7	6	-9	i	0	83*
Cc1cc(-c2nnc(SCC(=O)Nc3nc(-c4ccc(Cl)cc4)cs3)o2)no1	-5	21	-23	i	0	10
COc1ccccc1NS(=O)(=O)c1cc([N+](=O)[O-])ccc1N/N=C/c1sc(N2CCOCC2)nc1-c1ccccc1	nt	71*	-157	+	nt	-6
SMILES	A3G deaminase	eIF4H FP inh	MLLE-PAM2 inh	PABP polyA inh	APOBEC3A inh	PHOSPHO1 inh
COc1ccc(C(O)P(=O)(OCC(C)C)OCC(C)C)c(OC)c1 (stereo unspecified)	-2	-4	-2	i	-2	-14
O=C(O)c1ccc(N2CCOCC2)c(N2C(=O)C3C4C=CC(C4)C3C2=O)c1 (stereo unspecified)	1	5	0	i	2	62*
O=[N+]([O-])c1cc(/C=N\Nc2nccs2)ccc1O	nt	93*	nt	+	nt	50
Cc1nc(-c2ccccc2)nc2sc(C(=O)c3ccc(F)cc3)c(N)c12	-12	2	-38	i	-3	10
O=C(CSc1ccsc1[N+](=O)[O-])N1CCN(c2ccccc2)CC1	-4	50	12	i	11	-23
O=C(NNC(=S)NC(=O)c1cccnc1)c1ccc(F)cc1	25	8	9	i	4	85*
CC(=O)c1cn(C)c(=O)[nH]c1=O	-7	4	4	i	-2	28
CCOC(=O)C1CCN(c2ccc(C(N)=O)cc2[N+](=O)[O-])CC1	-7	-3	-2	i	-3	-16
Cc1nc(N)nc(C)c1Cc1ccccc1	4	-2	-9	i	4	3
CCOC(=O)N1CCC(NS(=O)(=O)c2ccc3c(c2)oc(=O)n3C)CC1	-14	67*	0	+	-3	4
Cc1ccc(N2C(=O)CC(Sc3ccccc3C(=O)O)C2=O)cc1 (stereo unspecified)	-4	1	50*	i	3	-1
COc1ccc(CNC(=O)COC(=O)c2nc3nc(C)cc(C)n3n2)cc1	-1	nt	1	nt	2	nt
C=CCn1c(COc2ccc(F)cc2)nnc1SCC(=O)N1CC(=O)Nc2ccccc21	-3	-10	-65	i	4	74*
CCOc1cc(/C=C2\C(=O)N(CCC#N)N=C2C)ccc1OCC(N)=O	-2	-9	6	i	1	37
C[C@@H]1CNC(=O)c2c(C(=O)NCC(=O)OC(C)(C)C)ncn21	nt	nt	3	nt	nt	nt
CCN(CC(=O)Nc1ccc(NC(C)=O)cc1)C(=O)c1c(C)nn(Cc2ccc(C)cc2)c1Cl	nt	nt	-5	nt	nt	nt
Cc1ccc(S(=O)(=O)C(C#N)c2nc3ccccc3nc2N2CC(C)OC(C)C2)cc1C (stereo unspecified)	-1	85*	11	+	1	78*
CCOC(=O)c1c(C)oc2c1c(C(c1ccccc1)N1CCOCC1)c(O)c1ccccc12 (stereo unspecified)	5	-7	10	i	3	42
CCN(c1ccc(NC(=O)COC(=O)c2cccs2)cc1)C(C)C	-3	-3	-16	i	-3	33
COC(=O)[C@@H](NC(=O)Nc1ccc(OC)cc1)C(C)C	-4	8	13	i	-2	-38
Cc1ccc(C(=O)NCCCNC(=O)c2ccc(Cl)cc2)cn1	-9	-10	-2	i	-2	24
O=S(=O)(c1cccc2nsnc12)N1CCNCC1	-6	-11	13	i	0	36
COc1cccc(CN(C)C(=O)c2cccc(OCc3ccccc3)c2)c1	-1	-14	-6	i	0	16
O=C1C2C3C=CC(C3)C2C(=O)N1CCN1CCN(S(=O)(=O)/C=C/c2ccccc2)CC1 (stereo unspecified)	-11	-9	-2	i	-5	28
C#CCOCCOCCOCCNc1nc(N2CCN(C(=O)[C@H]([C@@H](C)CC)n3cc([C@@H](N)CC(C)C)nn3)CC2)nc(N2CCN(C(=O)[C@H](CCCCN)n3cc([C@@H](N)C(C)CC)nn3)CC2)n1 (stereo partly specified)	-9	35	5	i	-3	9
